HCMV antiviral – human cytomegalovirus inhibition; HFF cells, HCMV-luciferase reporter, 72 h; active compounds read low; activity change, negative = inhibition, % at 57.5 µM; actives 4.5% (n = 410,000); AID 1259415; in the data active = activity change below about -60%; inconclusive = no clear call, values can overlap the other calls; inactive = above about -39%
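HFF cells seeded 16 h at 37C, treated with compounds, infected with luciferase-reporter HCMV at MOI 1 PFU/cell; luciferase read at 72 h post infection, normalized to buffer-only and Salinomycin controls.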
VACV Venus inh – inhibitors of vaccinia virus (Venus reporter). Vaccinia virus Venus reporter expression, fluorescence. AID 720580. Potency, µM (series often up to 36.5 µM), inactives show top-dose activity change, negative = inhibition, actives largely listed as inhibitors. actives 0.46% (n = 330,000); calls by dose curve; tested in A549 cells; also: potency is read from the fitted curve at half-maximal effect; nearly all actives have a fitted effect of over 30% in size
MARV entry inh – blocks Marburg virus binding to or entry into cells; actives 1.8% (n = 300,000); Marburg virus pseudotyped entry inhibition, cell reporter; AID 540276; Potency, µM (highest dose often 37.8 µM), for inactives: at the top dose activity change, negative = inhibition, usual class: inhibitors; calls by dose curve; tested in HEK293 cells; also: potency is read from the fitted curve at half-maximal effect
FMDV inh – blocks foot and mouth disease virus. Potency, µM (titrated, usually from 57.9 µM), for inactives: at the highest dose activity change, negative = inhibition, actives largely listed as inhibitors. AID 1159524. actives 1.2% (n = 410,000). FMDV antiviral cell-based qHTS; calls by dose curve; tested in HEK293T cells; also: read-out not given here; potency is read from the fitted curve at half-maximal effect; nearly all actives have a fitted effect of over 45% in size
Lassa entry inh – Lassa virus entry inhibition. Potency, µM (highest dose often 37.9 µM), for the others: at the top dose activity change, negative = inhibition, hits mostly inhibitors. Lassa virus pseudotype entry inhibition, cell reporter. actives 1.2% (n = 300,000); calls by dose curve; tested in HEK293 cells; also: potency is read from the fitted curve at half-maximal effect; nearly all actives have a fitted effect of over 50% in size
Vaccinia mCherry – vaccinia inhibition (mCherry reporter). Vaccinia virus mCherry reporter infection, fluorescence. Potency, µM (series often up to 36.5 µM), without a hit: top-dose activity change, negative = inhibition, hits mostly inhibitors. actives 0.63% (n = 310,000). AID 720579; calls by dose curve; tested in A549 cells; also: potency is read from the fitted curve at half-maximal effect; nearly all actives have a fitted effect of over 35% in size
* marks the source's active call; other numbers are inactive results; i = inactive; ? = inconclusive; . = no result given; + = active, no number; [ ] = remark or other dose. Rows were chosen to be rich in hits. Some 6.5% of all compounds tested hit in one or more screens of this group. % is scaled to controls: 0 for no effect and ±100 for the full control effect.

SMILES	HCMV antiviral	VACV Venus inh	MARV entry inh	FMDV inh	Lassa entry inh	Vaccinia mCherry
CC(C)(C)S(=O)N1C[C@H]2CC(=O)C(CCO)=C2[C@@H]1CCO (stereo partly specified)	16.3	.	.	.	.	.
CCC(C)n1c(O)c(/C=N/Nc2ccccc2)c(=O)[nH]c1=S (stereo unspecified)	-79.9*	-9.1%	4.4%	11.6%	?	?
Cc1ccc(O)c(CNCCNCc2cc(C)ccc2O)c1	-67.4*	-10.4%	.	-19.6%	.	?
Cn1c(N)c(C(=O)CSc2nn(-c3ccc(F)cc3)c(=S)s2)c(=O)n(C)c1=O	?	.	.	15.8µM*	.	.
CCCCn1c(N)c(S(=O)(=O)c2ccc(C)cc2)c2nc3ccccc3nc21	.	-29.1%	10µM*	20.9%	?	-14.8%
Cc1cc2n(n1)CCC(=O)N2Cc1ccc(C(=O)Nc2cccc(C(F)(F)F)c2)cc1	-29.4	-17.8%	.	-25.8%	-10.0%[46.1 µM]	-10.4%
CCOC(=O)C1=CCN(S(=O)(=O)c2ccc(Cl)cc2)C1c1cccc(C)c1 (stereo unspecified)	-86.7*	3.9%	.	-26.6%	.	17.6%
CCCOc1ccc(CNC(=O)c2cc3oc4ccccc4c3n2C)cc1	-85.9*	8.9%	?	5.9%	.	-15.9%
CC(=O)c1c(C)[nH]c(C(=O)NC2CCSc3ccccc32)c1C (stereo unspecified)	?	-29.2%	?	-20.5%	?	-2.4%
O=C(COC(=O)c1cc([N+](=O)[O-])ccc1N1CCOCC1)Nc1ccc(Cl)cn1	-102.0*	28.2µM*	?	-21.7%	-2.8%	?
CC(C)(C)C(=O)N(Cc1ccc(Cl)cc1)c1cnccn1	-63.7*	-25.0%	.	?	.	-17.1%
COC(=O)CC=C[C@@H](C)[C@@H](C=NOC[C@@H](C)[C@H](OCc1ccccc1)C(C)C)NS(=O)(=O)c1ccc(C)cc1	.	.	-14.2%[14.2 µM]	.	-3.7%[14.3 µM]	.
CC(=O)N1CCc2cc(NC(=O)C3(C)CCN3Cc3ccccc3Cl)ccc21 (stereo unspecified)	-78.5*	39.2%	.	-2.9%	.	?
Cc1ccc(C(c2nnnn2Cc2cccs2)N2CCN(Cc3ccc4c(c3)OCO4)CC2)cc1 (stereo unspecified)	2.0	-28.9%	?	15.9%	11.2µM*	-20.1%
Cc1cc(=O)[nH]c(N/N=C/c2ccc(OC(=O)c3cccnc3)cc2)n1	-64.9*	-21.5%	18.0%[46.1 µM]	-2.7%	-1.5%[46.1 µM]	-7.8%
COc1ccc(-c2c(C#N)c(N)nc3c2CCc2ccccc2-3)cc1OC	-26.5	.	23.1µM*	15.8µM*	?	.
CC(C)(C)NC(=O)NC(=O)COC(=O)c1cccc(S(=O)(=O)N2CCCCC2)c1	17.4	-6.6%	-1.8%	-20.7%	8.1%	-6.5%
Cc1ccc(Nc2c(-c3ccc(N4CCOCC4)cc3)nc3ncccn23)c(C)c1	26.9	-5.7%	?	12.9%	-3.4%[46.1 µM]	?
Clc1ccccc1Nc1ncnc2c1nc1n2CCCCC1	75.4	-11.1%	.	11.3%	?	-15.6%
COc1cc(/C=C2/CC/C(=C/c3ccc(O)c(OC)c3)C2=O)ccc1O	0.0	169.6%	.	-4.2%	.	-15.0%
Cn1c(NCc2c[nH]c3ccccc23)nc2ccccc21	113.5	-15.6%	?	34.4%	?	-6.2%
O=c1c(-c2cc(F)cc(F)c2)nc2cncnc2n1-c1ccccc1	.	.	.	-10.4%	.	.
O=C(NCc1ccc2c(c1)CCN2C(=O)c1ccc(Cl)cc1)c1ccco1	14.7	-8.4%	.	4.8%	?	-13.3%
CCC(=O)Nc1cc2nn(-c3ccc(OC)cc3)nc2cc1C	10.3	-8.1%	?	.	-27.0%	-11.7%
CCOC(=O)C(C)Sc1nnc2cc(C)c3ccccc3n12 (stereo unspecified)	2.5	-16.7%	12.7%[46.1 µM]	-8.5%	0.0%[46.1 µM]	-12.2%
SMILES	HCMV antiviral	VACV Venus inh	MARV entry inh	FMDV inh	Lassa entry inh	Vaccinia mCherry
CC1(C(=O)NS(=O)(=O)c2cccs2)CCN1C(=O)CC(c1ccccc1)c1ccccc1 (stereo unspecified)	7.0	.	.	.	.	.
Cn1cc(Cl)cc1-c1ncc(Cc2c[nH]c(N)[n+]2C)o1	-11.5	.	.	.	.	.
Cc1ccc(CNC(=O)Cn2cc(S(=O)(=O)Cc3ccccc3F)c3ccccc32)cc1	0.0	-1.3%	.	-1.5%	13.7%[46.1 µM]	-10.9%
Cn1nnnc1SC1CC(=O)N(c2ccccc2)C1=O (stereo unspecified)	10.5	3.7%	?	1.0%	-16.6%	i
Cc1ccc(CNC(=O)CN2CCCN(Cc3ccc(F)cc3)S2(=O)=O)cc1	-0.3	-1.9%	.	-14.9%	11.2µM*	-8.6%
CC1CCN(C(=O)c2ccc(S(=O)(=O)Cc3ccccc3F)c([N+](=O)[O-])c2)CC1	-75.7*	-16.8%	?	20µM*	?	i
COc1ccc(C=C(C#N)c2ccc(OC)cc2)cc1	-16.0	-23.3%	7.94µM*	14.4%	?	-9.3%
CC(=O)N1CCN(c2ccc(Oc3ncnc4sccc34)cc2)CC1	-75.2*	.	2.1%	?	8.4%	.
CCCc1nc(SCC(=O)N2CCCC2)c2ccccc2n1	-89.2*	.	-19.2%	?	?	.
N#Cc1ccc(NC(=O)Nc2ccc(Cl)cc2)cc1	-100.6*	11.2µM*	?	?	?	?
O=C(CN1Cc2ccccc2OC(c2ccccc2)C1)NCc1cccnc1 (stereo unspecified)	.	-4.9%	.	53.8%	.	-11.0%
O=C(COc1ccc2ccc(=O)oc2c1)Nc1cccc(S(=O)(=O)N2CCCCC2)c1	38.1	-7.3%	-7.2%	14.1µM*	5.5%	-24.1%
COC(=O)C1N2C(=O)N(C)[C@H](C(=O)OC)[C@H]2SC1(C)C (stereo partly specified)	.	-6.7%	.	.	.	i
Cc1cccc(C2=CC(=O)CC(C)(C)C2=O)c1	-26.1	.	.	.	.	.
COCCCNCCOc1ccc(C(C)(C)c2ccccc2)cc1	-24.8	-18.7%	16.4µM*	-17.5%	?	-23.3%
CCc1ccc(NC(=O)CC2C(=O)N(c3cccc(C)c3)C(=O)N2Cc2cccs2)cc1 (stereo unspecified)	?	-18.4%	.	8.9%	-10.2%[46.1 µM]	-13.9%
O=C(c1ccc(S(=O)(=O)Cc2ccccc2Cl)c([N+](=O)[O-])c1)N1CCOCC1	-69.2*	?	?	?	?	?
COc1ccc([C@@H]2[C@H](C(=O)N3CCOCC3)CC(=O)N2C(=O)/C=C/c2ccccc2)cc1	-21.2	.	.	.	.	.
Cc1ccc(-c2nnn(CC(=O)N(CC(=O)NC3CCCC3)c3cnc4ccccc4c3)n2)o1	-102.6*	-12.3%	-3.8%	-3.7%	-5.8%	-15.4%
CC(=O)N1CCN(c2ccc(NC(=O)c3ccc(N4CCCC4)c([N+](=O)[O-])c3)cc2Cl)CC1	-70.9*	-14.4%	?	.	?	?
COc1ccccc1CCNC(=O)c1cc(COc2cccc(C(F)(F)F)c2)on1	+	.	.	0.0%	.	.
Cc1ccc(Cl)cc1NC(=O)C(=O)NCCc1sc(-c2ccc(F)cc2)nc1C	20.9	-7.3%	.	-18.7%	15.3%[46.1 µM]	-17.3%
Cc1cc(NC(=O)CSCC(=O)Nc2cc(C(F)(F)F)ccc2N2CCCC2)no1	?	-10.6%	-14.7%	28.2µM*	8.9%	-15.2%

Screening results from PubChem BioAssay.
